The supplement of paper PMC13380429
Where a name gives a salt, the structure may show the parent alone.

What was measured:
[1] = tested on: Vero E6 infected with SARS-CoV-2; assay: morphology score (similarity to uninfected cells); higher = more like uninfected cells; conditions: 24 h
[2] = tested on: Vero E6 infected with SARS-CoV-2; assay: SARS-CoV-2 infection rate relative to infected DMSO; higher = more infection, active = 60 or less; conditions: 24 h

Structure (SMILES) | morphology score [1] | SARS-CoV-2 infection rate [2]
C[N@+]1(CC2CC2)CC[C@]23c4c5ccc(O)c4O[C@H]2C(=O)CC[C@@]3(O)[C@H]1C5 [methylnaltrexone] (10 µM) | -0.0178 | 118% (inactive)
C=CC(=O)N1CCC[C@@H](n2nc(-c3ccc(Oc4ccccc4)cc3)c3c(N)ncnc32)C1 [ibrutinib] (10 µM) | 0.197 | 109% (inactive)
Nc1cc(Cl)c(N=C2NCCN2)c(Cl)c1 [apraclonidine] (10 µM) | -0.0224 | 110% (inactive)
Oc1c(Cl)cc(Cl)c(Cl)c1Cc1c(O)c(Cl)cc(Cl)c1Cl [hexachlorophene] (10 µM) | 0.167 | 83.5% (inactive)
COc1cc(C(=O)N(CC[C@H]2CCCN2C)C/C(C)=C/c2ccccc2F)cc(OC)c1OC (racemic) (10 µM) | 0.055 | 108% (inactive)
COc1cccc(CN(C(=O)CC(C)(C)C)[C@H]2C[C@@H](C(=O)N3CCNCC3)N(Cc3ccc4c(c3)OCO4)C2)c1 (10 µM) | 0.0543 | 102% (inactive)
CCCOc1ccc2[nH]c(NC(=O)OC)nc2c1 [oxibendazole] (10 µM) | -0.158 | 118% (inactive)
CCCN(CCC)S(=O)(=O)c1ccc(C(=O)O)cc1 [probenecid] (10 µM) | -0.0854 | 106% (inactive)
CC1=C(C(=O)OC(C)C)C(c2cccc([N+](=O)[O-])c2)C(C(=O)OC2CN(C(c3ccccc3)c3ccccc3)C2)=C(N)N1 (stereo not given) [azelnidipine] (10 µM) | 0.295 | 71.5% (inactive)
O=C(CCCl)NCc1ccccc1 [beclamide] (10 µM) | 0.278 | 97.5% (inactive)
Nc1nc(OCc2ccccc2)c2nc[nH]c2n1 [O6-benzylguanine] (10 µM) | 0.112 | 108% (inactive)
NC(=O)c1ccc(F)c2c1C[C@@H](N(C1CCC1)C1CCC1)CO2 [robalzotan] (10 µM) | 0.00904 | 100% (inactive)
COc1ncc(-c2ccc3c(Nc4cc(Oc5cc(F)cc(F)c5)cc(C(=O)O)c4)c(S(=O)(=O)NC4CC4)cnc3c2)c(OC)n1 (10 µM) | -0.00104 | 109% (inactive)
CCOc1c(N2CCOCC2)cnn(C)c1=O [emorfazone] (10 µM) | 0.185 | 100% (inactive)
COc1cc2c(cc1OC)[C@@H](Cc1cc(OC)c(OC)c(OC)c1)[N+](C)(CCCOC(=O)CC/C=C/CCC(=O)OCCC[N+]1(C)CCc3cc(OC)c(OC)cc3[C@H]1Cc1cc(OC)c(OC)c(OC)c1)CC2 (stereo not given in full) [mivacurium] (10 µM) | -0.0909 | 104% (inactive)
O=Nc1c(O)[nH]c2c(Cl)c(Cl)ccc12 (10 µM) | 0.117 | 93.5% (inactive)
O=C(NC1CCNCC1)c1n[nH]cc1NC(=O)c1c(Cl)cccc1Cl (10 µM) | -0.285 | 109% (inactive)
NC(=O)N1c2ccccc2CC(O)c2ccccc21 (stereo not given) [licarbazepine] (10 µM) | 0.188 | 97% (inactive)
CC(C[N+](C)(C)C)OC(N)=O (stereo not given) [bethanechol] (10 µM) | 0.0417 | 106% (inactive)
CN(C)c1cccc(Oc2cnc(Nc3cccc(O)c3)nc2)c1 (10 µM) | 0.0803 | 109% (inactive)

Structure (SMILES) | morphology score [1] | SARS-CoV-2 infection rate [2]
CCC1(C)CC(=O)NC(=O)C1 [bemegride] (10 µM) | 0.0851 | 95.5% (inactive)
CC(C)Cn1cnc2c1c(=O)n(C)c(=O)n2C [isbufylline] (10 µM) | -0.0146 | 106% (inactive)
CC1CCN(CC[C@H]2CCCN2S(=O)(=O)c2cccc(O)c2)CC1 (10 µM) | 0.0739 | 102% (inactive)
CN(CC[C@@H](Oc1ccc(-c2ccccc2)cc1)c1ccc(F)cc1)CC(=O)O (10 µM) | 0.036 | 108% (inactive)
CC(=O)c1ccc(NS(C)(=O)=O)c(Oc2ccc(F)cc2F)c1 (10 µM) | 0.115 | 92.5% (inactive)
CS(=O)(=O)CCNCc1ccc(-c2ccc3ncnc(Nc4ccc(OCc5cccc(F)c5)c(Cl)c4)c3c2)o1 [lapatinib] (10 µM) | -0.279 | 111% (inactive)
O=C(O)[C@H](Cc1ccccc1)NCc1ccc(Cl)cc1 (10 µM) | 0.0118 | 102% (inactive)
Nc1nccc(/C=C/c2ccccc2)n1 (10 µM) | 0.324 | 93% (inactive)
O=C(O)/C=C(/CC(=O)O)C(=O)O [cis-aconitic-acid] (10 µM) | -0.118 | 110% (inactive)
O=C(/C=C/c1ccc(O)c(O)c1)OCCc1ccccc1 [caffeic-acid-phenethyl-ester] (10 µM) | -0.0125 | 79% (inactive)
CN1CCN(c2c(F)cc3c(=O)c(C(=O)O)cn(CCF)c3c2F)CC1 [fleroxacin] (10 µM) | -0.043 | 115% (inactive)
Oc1c(CN2CCCC2)cc(COCc2ccccc2)c2cccnc12 (10 µM) | 0.0259 | 104% (inactive)
Clc1ccc2c(c1)N=C(N1CCNCC1)c1ccccc1N2 [desmethylclozapine] (10 µM) | 0.467 | 53.5% (active)
CCC[C@@H]1C[C@@H](C(=O)N[C@@H]([C@H]2O[C@H](SC)[C@H](O)[C@@H](O)[C@H]2O)[C@H](C)Cl)N(C)C1 (10 µM) | -0.131 | 102% (inactive)
Fc1ccc(C(OCCN2CCN(C/C=C/c3ccccc3)CC2)c2ccc(F)cc2)cc1 (10 µM) | 0.456 | 65.5% (inactive)
CC(C)CCNc1ncccc1C(=O)N1CCN(Cc2ccccc2)CC1 (10 µM) | -0.0116 | 114% (inactive)
CCc1nc2ccc(Cl)cn2c1C(=O)NCc1ccc(N2CCC(c3ccc(OC(F)(F)F)cc3)CC2)cc1 (10 µM) | 0.0715 | 96% (inactive)
Cc1[nH]c2ccc(O)cc2c1CCN [2-methyl-5-hydroxytryptamine] (10 µM) | 0.00237 | 108% (inactive)
Cc1ncc(Cl)cc1NCc1ccc(C(=O)N[C@@H](CC2CCCC2)C(=O)NC2CC2)s1 (10 µM) | 0.0746 | 106% (inactive)
CC(CNS(=O)(=O)C(C)C)c1ccc(-c2ccc(C#N)cc2)cc1 (stereo not given) (10 µM) | -0.219 | 114% (inactive)

Structure (SMILES) | morphology score [1] | SARS-CoV-2 infection rate [2]
O=[N+]([O-])c1cn2c(n1)OC[C@@H](OCc1ccc(-c3ccc(OC(F)(F)F)cc3)nc1)C2 (10 µM) | -0.214 | 110% (inactive)
Cc1cc(-c2nc(-c3ccc(OC(F)(F)F)cc3)no2)nn1Cc1ccnc(N2CCN(C3CC3)CC2)c1 (10 µM) | 0.0825 | 98.5% (inactive)
CN(C)CCOc1ccc(/C(=C(/CCCl)c2ccccc2)c2ccccc2)cc1 [toremifene] (0.833333 µM) | -0.0544 | 112% (inactive)
CC12CC3CC(C)(C1)CC(N)(C3)C2 [memantine] (10 µM) | 0.0122 | 110% (inactive)
Cc1cccc(C)c1NC(=O)CN1CCCC1=O [nefiracetam] (10 µM) | 0.0495 | 113% (inactive)
CN(C)C(=O)COC(=O)Cc1ccc(OC(=O)c2ccc(NC(=N)N)cc2)cc1 [Camostat mesylate] (10 µM) | 0.0371 | 104% (inactive)
Cc1ncc(COP(=O)([O-])[O-])c(CN(CCN(CC(=O)O)Cc2c(COP(=O)([O-])O)cnc(C)c2O)CC(=O)O)c1O.[Mn].[Na+].[Na+].[Na+] [Mangafodipir (trisodium)] (10 µM) | -0.000637 | 120% (inactive)
COc1cc(F)c(C(C)C)cc1-c1ccc(C(F)(F)F)cc1CN1C(=O)O[C@H](c2cc(C(F)(F)F)cc(C(F)(F)F)c2)[C@@H]1C [anacetrapib] (10 µM) | 0.116 | 106% (inactive)
C[C@H](CCC(=O)O)[C@H]1CC[C@H]2[C@@H]3CC[C@@H]4C[C@H](O)CC[C@]4(C)[C@H]3CC[C@]12C [lithocholic-acid] (10 µM) | 0.0318 | 110% (inactive)
O=C(O)Cc1cccc(OCCCN(Cc2cccc(C(F)(F)F)c2Cl)CC(c2ccccc2)c2ccccc2)c1 (10 µM) | 0.267 | 102% (inactive)
CCn1c(=O)n(C2=C(CO)CN(CC3CCCCCCC3)CC2)c2ccccc21 [trap-101] (10 µM) | -0.109 | 103% (inactive)
COc1ccc(CCC(=O)c2c(O)cc(O[C@@H]3O[C@H](CO)[C@@H](O)[C@H](O)[C@H]3O[C@@H]3O[C@@H](C)[C@H](O)[C@@H](O)[C@H]3O)cc2O)cc1O [Neohesperidin dihydrochalcone (Nhdc)] (10 µM) | 0.0549 | 99.5% (inactive)
Cc1cc(OCCCS(C)(=O)=O)cc(C)c1-c1cccc(COc2ccc3c(c2)OC[C@H]3CC(=O)O)c1 (10 µM) | 0.0278 | 108% (inactive)
COc1ccc(-c2cc3c(C)nc(N)nc3n([C@H]3CC[C@H](OCCO)CC3)c2=O)cn1 (0.833333 µM) | 0.0503 | 102% (inactive)
COc1ccc(NS(=O)(=O)c2ccc(N)cc2)nn1 [sulfamethoxypyridazine] (10 µM) | 0.0793 | 110% (inactive)
CCCCCCCC/C=C\CCCCCCCC(=O)NCCO [oleoylethanolamide] (10 µM) | 0.0636 | 102% (inactive)
COc1cc2ncnc(Nc3ccc(F)c(Cl)c3)c2cc1OCCCN1CCOCC1 [gefitinib] (10 µM) | -0.249 | 112% (inactive)
C=C[C@H]1CN2CC[C@H]1CC2C(OC(=O)OCC)c1ccnc2ccc(OC)cc12 (stereo in doubt) [quinine-ethyl-carbonate] (10 µM) | 0.215 | 99% (inactive)
COc1ccc(-c2nc(-c3ccc(-c4cccc(Cl)c4)o3)[nH]c2-c2ccc(OC)cc2)cc1 [neurodazine] (10 µM) | 0.198 | 70% (inactive)
C[C@@]1(CO)[C@H](O)CC[C@@]2(C)[C@H]1CC[C@H]1C[C@@H]3C[C@@]12CC[C@]3(O)CO [aphidicolin] (0.833333 µM) | -0.0875 | 106% (inactive)
